# Test results from PubChem BioAssay (NCI).
# About 79,000 compounds went through this panel and 15% of them were active in at least one assay; those are over-represented in the sample as a whole. A number with no mark means an inactive call. The source made the active and inactive calls. Rule as the data show it: active = growth inhibition above about 70%; inactive = the rest.
# Key:
# [1] = NCI Yeast Anticancer Drug Screen. Data for the rad50 strain (AID 155);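 also: 0% = growth of vehicle-only cultures of the same strain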; details: S. cerevisiae rad50 strain growth inhibition, active compounds read high
# Outline: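 Inhibition values express reduced yeast growth in compound-treated cultures relative to vehicle-treated controls.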
# [2] = NCI Yeast Anticancer Drug Screen. Data for the mec2-1 strain (AID 157); details: S. cerevisiae mec2-1 strain, active compounds read high
# Outline: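 Compounds were applied to mec2-1 yeast cells. Their growth was then compared with that of vehicle-treated cultures to give growth inhibition.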
# [3] = NCI Yeast Anticancer Drug Screen. Data for the sgs1 mgt1 strain (AID 161);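 also: 0% = growth of cultures given vehicle only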; details: S. cerevisiae sgs1 mgt1 strain, active compounds read high
# Outline: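 Growth of a repair-deficient yeast mutant was monitored after compound treatment and expressed as inhibition relative to vehicle-treated cultures.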
# [4] = NCI Yeast Anticancer Drug Screen. Data for the cln2 rad14 strain (AID 165);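 also: 0% = growth equal to vehicle treated cultures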; details: S. cerevisiae cln2 rad14 strain, active compounds read high
# Outline: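 Strain: cln2 rad14 yeast, altered in cell cycle control and DNA damage repair. Read-out: growth inhibition vs vehicle.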
# [5] = NCI Yeast Anticancer Drug Screen. Data for the bub3 strain (AID 167); details: S. cerevisiae bub3 mutant strain, active compounds read high
# Outline: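 Steps: expose the mutant yeast strain to compound; grow alongside vehicle-treated cultures; measure growth; express inhibition against the vehicle cultures.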
# [6] = NCI Yeast Anticancer Drug Screen. Data for the mlh1 rad18 strain (AID 175); details: S. cerevisiae mlh1 rad18 strain growth inhibition, active compounds read high
# Outline: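 A repair-deficient yeast strain is exposed to test compound, and growth is scored relative to vehicle-treated controls.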
# [7] = at 5.0 µM (retest, dose inferred, filed as 0.5)
# [8] = at 50.0 µM (retest, dose inferred, filed as 5.0)
Structure (SMILES),"growth inhibition [1, 7] [%]","growth inhibition [1, 8]",growth inhibition ([1]; at 50.0 µM),"growth inhibition [2, 7] [%]","growth inhibition [2, 8]",growth inhibition ([2]; at 50.0 µM),"growth inhibition [3, 7] [%]","growth inhibition [3, 8]",growth inhibition ([3]; at 50.0 µM),"growth inhibition [4, 7] [%]","growth inhibition [4, 8]",growth inhibition ([4]; at 50.0 µM),"growth inhibition [5, 7] [%]","growth inhibition [5, 8]",growth inhibition ([5]; at 50.0 µM),"growth inhibition [6, 7] [%]","growth inhibition [6, 8]",growth inhibition ([6]; at 50.0 µM)
C=C1C(=O)OC2CC1C(O)C/C(C)=C/CC/C(C)=C/C(O)CC2C (stereo not drawn),18,70% (active),-4.95%,19,84% (active),-20.6%,15,54%,9.6%,11,46%,-5%,26,84% (active),-7.7%,48,95% (active),83.5% (active)
O=C1CCC(=O)c2c1c(O)c1ccncc1c2O,18,99% (active),98.1% (active),26,99% (active),99.3% (active),31,99% (active),99.2% (active),11,99% (active),98.5% (active),16,99% (active),99.2% (active),41,99% (active),99% (active)
CCOC1Oc2ccccc2-c2nc(SC)ncc21 (stereo not drawn),23,20%,75.4% (active),14,20%,19.9%,18,21%,36.6%,26,18%,15.9%,28,55%,47.6%,17,19%,43.9%
COC1/C=C/OC2(C)Oc3c(C)c(O)c4c(c3C2=O)C(=O)C=C(NC(=O)/C(C)=C\C=C\C(C)C(OC=O)C(C)C(O)C(C)C(OC(C)=O)C1C)C4=O (stereo not drawn),-15,-4%,47%,1,3%,53.5%,-12,29%,52.5%,-5,3%,79% (active),-8,5%,49.6%,11,27%,55.7%
CC(=O)Nc1ccc2c(c1)C(=O)c1cccc(F)c1-2,6,93% (active),90% (active),-2,54%,25.8%,-4,69%,51.2%,-2,38%,12%,1,17%,12.2%,3,82% (active),45.9%
COc1ccc(NC(=O)CCC(NS(=O)(=O)c2ccc(C)cc2)C(=O)O)cc1 (stereo not drawn),-6,-3%,19.4%,-4,-5%,8.6%,-7,-23%,7.7%,-8,-17%,10.4%,-2,2%,51.9%,-3,-3%,19.1%
